Source: PubChem BioAssay (NCI)
Compounds without any hit were thinned out: in the full panel of roughly 83,000, 20% have a hit.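 96-well plates, one dose, 48 hours. Percent growth reported; active if below 10.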 Active and inactive are the calls of the source.

System: SK-OV-3 ovarian
Assay: NCI-60 one-dose screen, 48 h (100 = growth as untreated, 0 = no growth, -100 = all killed)
Conditions: 10 µM unless noted
Protocol: Growth inhibition of the SK-OV-3 human tumor cell line is measured as a screen for anti-cancer activity. Cells are grown in 96 well plates and exposed to the test compound for 48 hours. Compounds are tested at a single concentration, which is 10^-5 M for most compounds. The reported endpoint is percent growth (GI% or GIPRCNT), where numbers from 0 - 100% represent growth inhibition, and numbers from -100% - 0 represent cell death. For example, a value of 40 represents 60% growth inhibition. A value of 0 means no net growth occurred over the course of the experiment. A value of -40 indicates 40% of cells at the beginning of the experiment died by the end of the experiment. A value of -100 means all cells are dead at the end of the experiment.
NCI-60 Human Tumor Cell Lines Screen was performed using the standard one-dose NCI protocol, which is described in more detail at https://dtp.cancer.gov/discovery_development/nci-60/default.htm.
Compounds with GIPRCNT values below 10 were considered active. Activity score was based on GIPRCNT using the following formula: […]
Score is 0 for GIPRCNT values of 100 or above, 50 for GIPRCNT values of 0, and 100 for GIPRCNT values of -100.

SMILES | growth
C=C(C)[C@@H]1CC[C@]2(C(=O)OC)CC[C@]3(C)[C@H](CC[C@@H]4[C@@](C)(CCc5nn[nH]n5)[C@H](C(=C)C)CC[C@]43C)[C@@H]12 | -2.47% [100 µM] (active)
CCc1ccc(-c2ccc(COc3ccc(CC4SC(=O)NC4=O)cc3)cc2)cc1 (stereo not given) | 84.9% (inactive)
Fc1ccc(NC(=S)c2ccccc2)cc1 | 117% (inactive)
COc1ccc2nc3cc(Cl)ccc3c(Nc3ccc(O)cc3)c2c1 | 93.3% (inactive)
C=C(C)[C@@H]1CC[C@]2(COCCCN)CC[C@]3(C)[C@H](CC[C@@H]4[C@@](C)(CCCNCCCN)[C@H](C(=C)C)CC[C@]43C)[C@@H]12 | -60.4% [100 µM] (active)
O=C(N/N=C/c1c(Cl)cccc1Cl)c1cccc(Nc2ccnc(C(F)(F)F)c2)c1 | 102% (inactive)
Nc1ccc2c(c1)Cc1cc(NC(=O)C(F)(F)F)ccc1-2 | 89.8% (inactive)
O=C(Nc1cc(-c2cccnc2)nc(NCCCN2CCOCC2)n1)c1cc(Br)cc(C(F)(F)F)c1 | 92.3% (inactive)
COc1ccc(C(=O)/C=C/c2ccccn2)c(O)c1 | 98.6% (inactive)
Nn1c(Nc2ccc(S(=O)(=O)Nc3ncccn3)cc2)nnc(/C=C/c2c(O)ccc3ccccc23)c1=O | 84.2% (inactive)
Cc1ccc(NC(=S)/N=c2/n(-c3ccccc3)nc3n2CCN3C2=NCCN2)cc1 | 114% (inactive)
CN(C)c1cc(NN=C(c2ccc(O)cc2)c2ccc(O)cc2)c([N+](=O)[O-])cc1[N+](=O)[O-] | 96.5% (inactive)
CC1(C)C(=NO)C(C)(C)C1=NO | 125% (inactive)
CCCCN(CC)CC(CC)Nc1cc(OC)cc2cccnc12 (stereo not given) | 127% (inactive)
CC1(C)OC2[C@@H](CNC(=O)NC(=O)NC(=O)CI)O[C@@H](n3cnc4c(NC(=O)Nc5ccccc5)ncnc43)[C@H]2O1 (stereo not given in full) | 105% (inactive)
Cc1ccc(S(=O)(=O)Oc2ccc(Br)cc2Br)cc1 | 79.4% (inactive)
CC(=O)OC[C@]12CC[C@@H](C(=O)CBr)[C@@H]1[C@H]1CC[C@@H]3[C@@]4(C)CCCNC(C)(C)[C@@H]4CC[C@@]3(C)[C@]1(C)CC2 | -86.8% [100 µM] (active)
CC1(C(=O)O)CCC(N)(C(=O)O)C1(C)C (stereo not given) | 97% (inactive)
COC(=O)C(=Cc1ccccc1[N+](=O)[O-])C(=O)OC | 69.7% (inactive)
COc1ccc2c(c1)C(C)Cc1c(Cl)ncnc1N2C (stereo not given) | 12.2% (inactive)

SMILES | growth
COc1cc(NCc2ccccc2O)c2ncccc2c1 | 107% (inactive)
COc1ccc(-c2cc(-c3ccc(Cl)cc3)nc(SCCCCCCC(=O)NO)n2)cc1 | 20.1% (inactive)
C=C(CN=[N+]=[N-])[C@@H]1CC[C@]2(C)[C@H](CC[C@@H]3[C@H]4[C@H]5OC(=O)[C@@]4(CCC5(C)C)CC[C@]32C)[C@@]1(C)CCC#N | 75.4% [100 µM] (inactive)
CCCCCCCCCCCCCCNC(=O)Nc1ccc(Cl)c(Cl)c1 | 73% (inactive)
CC1Cc2c(Cl)ncnc2N(C)c2ccc(O)cc21 (stereo not given) | 31.7% (inactive)
CCN(CC)c1cc(N)c(Cc2c(N)cc(N(CC)CC)cc2Cl)c(Cl)c1 | 49.8% (inactive)
CC(C)c1ccc(C(=O)Nc2sc3c(c2C#N)CCC(=O)C3)cc1 | 20.8% (inactive)
CCOC(CNC(=O)c1cccc([N+](=O)[O-])c1)OCC | 108% (inactive)
c1ccc2c(c1)CN(CCCN1CCOCC1)C2 | 102% (inactive)
CC(=O)O.CC(=O)O.O.[Fe] | 94.1% (inactive)
NC(=O)c1cccc(-c2ccc(S(=O)(=O)Nc3ccc4c(c3)N(C(=O)C3CC3)CCC4)cc2)c1 | 38.2% (inactive)
COc1ccc2c(c1)C(C)Cc1c(ncnc1-n1cnc3ccccc31)N2C (stereo not given) | 14.5% (inactive)
CC(C)=CC/C=C(/C)[C@H]1CC[C@]2(C)[C@@H]1CC[C@@H]1[C@@]3(C)CC/C(=N/O)C(C)(C)[C@@H]3CC[C@]12C | 68.8% [100 µM] (inactive)
CCCCC1COc2cccc3c2N1C=C/C3=C\C(=O)n1ccc2ccccc21 (stereo not given) | 77.1% (inactive)
CC1(C)CC[C@]23CC[C@]4(C)[C@H](CC[C@@H]5[C@@]6(C)C/C(=C/c7cccnc7)C(=O)C(C)(C)[C@@H]6CC[C@]54C)[C@H]2[C@H]1OC3=O | 64.6% [100 µM] (inactive)
CCn1cc(-c2ccnc(NCCNS(=O)(=O)c3cccc4ccccc34)c2)c(-c2cccc(O)c2)n1 | 106% (inactive)
O=C(CCCCCCSc1nc(-c2ccc(Cl)cc2)cc(-c2ccc(Cl)cc2)n1)NO | 17.4% (inactive)
Nc1cc(NN=C(c2ccc(O)cc2)c2ccc(O)cc2)c([N+](=O)[O-])cc1[N+](=O)[O-] | -44.4% (active)
Cc1nc(Cl)cc(N(c2cc(Cl)nc(C)n2)c2ncc(C(=O)Nc3c(C)cccc3Cl)s2)n1 | 39.8% (inactive)
O=C(Nc1ccc(Nc2ccncc2)cc1)c1ccc([N+](=O)[O-])cc1 | 88.6% (inactive)
